Test results: PubChem BioAssay
Results filed as inconclusive are left out. Activity calls are given as the source filed them.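 The calls were made as follows, unless noted: active = viability at or below 27.92% in each of two runs, the all-compound median minus 4 SD; inconclusive = no clear call, values can overlap the other calls; inactive = the rest.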

Columns and labels:
[1] = reducers of endogenous Her2 protein level, primary screen, SKBR3 breast tumor cells, AlphaScreen, ATP viability (AID 461;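 active = Her2 level under about 52% in both replicate screens, with viability over 70% of control, limit read from the data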;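 as to Her2 level: lower value means less Her2 protein in the cells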;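 as to viability: percent of carrier control wells set as 100% viability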); details: 18-24 h, measured here: SKBR3 viability, ATP luminescence, at 10 µM
[2] = target: Receptor tyrosine-protein kinase erbB-2 (Homo sapiens) (UniProt P04626); test: as above; details: 18-24 h, at 10 µM, stronger effect = lower value
Chain of Receptor tyrosine-protein kinase erbB-2 (Homo sapiens) (P04626 whole entry, looked up): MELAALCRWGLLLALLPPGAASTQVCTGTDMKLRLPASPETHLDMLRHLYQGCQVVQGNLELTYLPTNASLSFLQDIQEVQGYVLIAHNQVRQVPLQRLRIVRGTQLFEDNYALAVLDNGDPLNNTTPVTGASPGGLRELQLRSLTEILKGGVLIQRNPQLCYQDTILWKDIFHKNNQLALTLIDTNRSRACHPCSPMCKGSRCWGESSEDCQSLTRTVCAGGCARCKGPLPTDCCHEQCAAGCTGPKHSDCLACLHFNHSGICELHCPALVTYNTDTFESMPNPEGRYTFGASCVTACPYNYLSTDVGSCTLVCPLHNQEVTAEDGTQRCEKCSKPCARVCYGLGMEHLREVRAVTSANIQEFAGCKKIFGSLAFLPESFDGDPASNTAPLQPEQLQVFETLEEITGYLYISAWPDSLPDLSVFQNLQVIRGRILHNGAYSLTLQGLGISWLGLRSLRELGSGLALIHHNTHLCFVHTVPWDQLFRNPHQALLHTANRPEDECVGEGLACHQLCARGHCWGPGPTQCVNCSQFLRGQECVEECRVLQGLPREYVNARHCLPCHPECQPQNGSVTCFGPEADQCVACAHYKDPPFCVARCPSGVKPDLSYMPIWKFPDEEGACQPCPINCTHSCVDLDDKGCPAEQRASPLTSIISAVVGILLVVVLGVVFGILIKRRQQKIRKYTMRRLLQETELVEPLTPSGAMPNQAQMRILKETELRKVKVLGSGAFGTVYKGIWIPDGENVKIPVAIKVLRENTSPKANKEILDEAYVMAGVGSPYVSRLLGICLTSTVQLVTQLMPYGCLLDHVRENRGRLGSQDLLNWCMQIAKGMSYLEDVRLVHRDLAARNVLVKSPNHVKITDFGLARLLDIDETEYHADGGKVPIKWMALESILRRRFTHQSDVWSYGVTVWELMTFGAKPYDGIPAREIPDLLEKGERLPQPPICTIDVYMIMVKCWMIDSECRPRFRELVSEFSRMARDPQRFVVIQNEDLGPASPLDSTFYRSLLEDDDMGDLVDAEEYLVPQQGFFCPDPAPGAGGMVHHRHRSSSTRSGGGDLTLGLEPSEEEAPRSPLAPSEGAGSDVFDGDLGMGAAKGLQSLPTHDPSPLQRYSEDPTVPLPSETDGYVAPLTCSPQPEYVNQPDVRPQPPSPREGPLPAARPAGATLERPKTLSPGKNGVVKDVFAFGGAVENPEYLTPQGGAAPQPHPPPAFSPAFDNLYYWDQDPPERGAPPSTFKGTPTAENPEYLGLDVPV

[3] = SK-BR-3 cell growth inhibitors, pilot screen, 24 h, human (AID 572;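 active = viability at or below 10% of carrier control in both of two separate runs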;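 also: compound exposure lasted between 18 and 24 h rather than exactly 24 h; 100% = carrier-treated control wells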); details: SK-BR-3 viability, CellTiter-Glo luminescence, at 10 µM, stronger effect = lower value
[4] = HUVEC growth inhibition – cell-based, human, primary screen (AID 575;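 active = viability at or below 30% in both replicate assays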;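 also: 100% = median of untreated cell wells with 0.1% DMSO on each plate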); details: HUVEC proliferation, CellTiter-Glo luminescence, 72 h; at 10 µM; stronger effect = lower value
[5] = growth inhibitors of H69AR lung tumor, primary screen, human, duplicate replicates (AID 580;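 active = viability at or under a set limit in both replicates, limit being median viability minus 3 SD, cut at about 48% in these data, passing the limit was not always enough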;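 also: 100% = mean luminescence of untreated wells and 0% = no signal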); details: H69AR lung tumor cells viability, ATP luminescence, 72 h; at 10 µM; stronger effect = lower value
[6] = reversal of MRP1-mediated doxorubicin resistance, pilot screen, H69AR cells, doxorubicin co-treatment (AID 601;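 active = viability loss from added drug above about 55%, and viability with drug at most 40%, in both replicates, limit read from the data, passing the limit was not always enough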); details: CellTiter-Glo, 72 h, at 10 µM; for differential viability (reversal): stronger effect = higher value
[7] = 384-well plate pilot, post-Golgi transport modulator project, inhibition of yeast transport mutant growth (AID 636; in the data active = inhibition above about 31%); details: absorbance 615 nm, about 18 h, stronger effect = higher value
[8] = growth suppression of yeast trafficking mutant, preliminary HTS, modulators of trafficking downstream of Golgi apparatus project, 1536-format plate, OD 615 nm (AID 637; in the data active = inhibition above about 30%); details: yeast transport mutant growth, absorbance 615 nm, 18 h; stronger effect = higher value
[9] = OD615 S. cerevisiae growth inhibition, permissive medium, pilot counter-assay, permissive growth control for S. cerevisiae lifespan shortening project (AID 705;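 active = growth inhibition above 25% in both replicates, a cutoff set 3 SD above the mean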); details: OD615, 24 h, at 10 µM, stronger effect = higher value
[10] = Restrictive medium S. cerevisiae growth inhibition, OD615, pilot screen of yeast lifespan reduction project, restrictive growth control (AID 706;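 active = growth inhibition above a set limit, 3 SD over mean compound inhibition, in both replicates, cut at about 43% in these data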;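 also: modified DeaD lifespan yeast strain shifted to restrictive glucose medium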); details: OD615, 48 h, at 10 µM, stronger effect = higher value
[11] = viability gain of MRP-1-high H69AR cells under doxorubicin, pilot screen, MRP-1 activator project, CellTiter-Glo, duplicate (AID 807;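 active = viability increase at or above a cutoff of the median across tested compounds plus 3 SD, cut at about 8.5% in these data, passing the limit was not always enough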;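 also: compound pretreatment 18-22 h then 72 h combined with doxorubicin; 0% = doxorubicin alone and 100% = vehicle without doxorubicin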); details: H69AR viability with doxorubicin, CellTiter-Glo luminescence; at 10 µM; stronger effect = higher value
[12] = growth suppression of beta-catenin knockout HCT116, pilot screen, human colon tumor cells (AID 823;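 active = cell viability at or below a set limit in both duplicate runs, the limit being the all-compound median minus 4 SD, cut at about 23% in these data, passing the limit was not always enough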;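 also: 0% = wells killed by 20 µM Hyamine and 100% = untreated DMSO cell wells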); details: CellTiter-Glo, 60 h, at 10 µM, stronger effect = lower value
[13] = growth suppression of PTEN-deleted HCT116, pilot screen, cell-based, HCT116 clonal line, CellTiter-Glo (AID 824); details: 60 h, at 10 µM, stronger effect = lower value;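 also: 0% = 20 µM Hyamine control and 100% = vehicle cell control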
[14] = inhibitors of the yeast RAM network, pilot screen, dse1pr::URA3 reporter, 5-FOA selection (AID 869;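 active = inhibition over a set limit, the all-compound mean plus 3 SD, in both replicate runs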;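 also: 0% = DMSO wells with no growth and 100% = 10 µM 1-NA-PP1 with full growth; RAM network block rescues cells from 5-FOA so hits raise OD615 growth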); details: S. cerevisiae dse1pr::URA3 5-FOA growth, OD615, 2 d; at 10 µM; stronger effect = higher value; strain carries analog-sensitive mutant Cbk1 kinase
[15] = RAM signaling pathway blockade in yeast – S. cerevisiae, Pdr1DBD-CYC8 efflux-inhibited sensitized strain, primary screen (AID 1298;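 active = RAM network inhibition above 8.4% in each of two replicates, 3 SD over the compound average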;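 also: 0% = DMSO untreated cells without growth and 100% = 10 µM 1-NA-PP1 full growth; higher means more yeast growth rescued from 5-FOA killing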); details: S. cerevisiae cbk1-as DSE1-URA3 strain, 5-FOA growth OD615, 2 d; at 50 µM; stronger effect = higher value
[16] = H69AR cells + 2 uM doxorubicin, measured here: viability with 2 uM doxorubicin, stronger effect = lower value
[17] = H69AR cells, compound alone cytotoxicity

Structure (SMILES) | viability [1] | Her2 level [2] | viability [3] | viability [4] | viability [5] | differential viability (reversal) ([6]; H69AR cells + 2 uM doxorubicin) | viability [6, 16] | viability [6, 17] | inhibition [7] | inhibition [8] | growth inhibition [9] | growth inhibition [10] | viability increase [11] | viability [12] | viability [13] | inhibition [14] | RAM network inhibition [15]
COc1ccccc1N1CCN(CC(O)c2ccc3cc[nH]c3c2)CC1 (stereo not given) | 99% | 112% (inactive) | 99% (inactive) | 95.6% (inactive) | 88.8% (inactive) | 11.4% (inactive) | 77.4% | 88.8% | -3.33% (inactive) | 2.46% (inactive) | 3.54% (inactive) | 5.26% (inactive) | -4.68% (inactive) | 60.7% (inactive) | 61.7% (inactive) | 1.87% (inactive) | 1.54% (inactive)
CC1CCc2nn(CC(=O)NCc3ccc4c(c3)OCO4)cc2C1 (stereo not given) | 86.5% | 88% (inactive) | 86.5% (inactive) | 90.7% (inactive) | 100% (inactive) | 9.8% (inactive) | 90.6% | 100% | -2.93% (inactive) | 2.79% (inactive) | -0.315% (inactive) | -4.54% (inactive) | -0.84% (inactive) | 108% (inactive) | 94.5% (inactive) | -0.525% (inactive) | 1.68% (inactive)
Cc1ccccc1CSc1nnc(C)c(=O)[nH]1 | 90% | 106% (inactive) | 90% (inactive) | 104% (inactive) | 97.2% (inactive) | 4.72% (inactive) | 92.5% | 97.2% | -3.2% (inactive) | -0.17% (inactive) | -7.61% (inactive) | -2.98% (inactive) | -1.7% (inactive) | 98.8% (inactive) | 99% (inactive) | 0.815% (inactive) | 1.17% (inactive)
CCOC(=O)c1ccc2[nH]c3c(c2c1)CN(C)CC3 | 94% | 87.5% (inactive) | 94% (inactive) | 86.6% (inactive) | 93.7% (inactive) | 7.91% (inactive) | 85.8% | 93.7% | -4.27% (inactive) | -0.83% (inactive) | -4.7% (inactive) | 10.1% (inactive) | 0.26% (inactive) | 44% (inactive) | 56.9% (inactive) | 0.51% (inactive) | 0.47% (inactive)
O=C1C2C3C=CC(C3)C2C(=O)N1c1cccc(N2C(=O)C3C4C=CC(C4)C3C2=O)n1 (stereo not given) | 91% | 100% (inactive) | 91% (inactive) | 109% (inactive) | 93.4% (inactive) | -4.17% (inactive) | 97.6% | 93.4% | -4.73% (inactive) | 4.75% (inactive) | -12% (inactive) | -11.8% (inactive) | -0.89% (inactive) | 104% (inactive) | 104% (inactive) | 3.84% (inactive) | 5.46% (inactive)
C=CCc1ccccc1OCCCCN1CCCC1 | 70.5% | 101% (inactive) | 70.5% (inactive) | 77.1% (inactive) | 83.3% (inactive) | -1.74% (inactive) | 85.1% | 83.3% | -9.05% (inactive) | -1.31% (inactive) | 7.25% (inactive) | -3.4% (inactive) | -7.03% (inactive) | 77.1% (inactive) | 80.8% (inactive) | 0.91% (inactive) | 1.88% (inactive)
COc1ccc(-c2noc(COc3ccc(Cl)c(C)c3)n2)cc1 | 91% | 115% (inactive) | 91% (inactive) | 99.6% (inactive) | 88.4% (inactive) | 4.7% (inactive) | 83.7% | 88.4% | -5.07% (inactive) | -7.38% (inactive) | -7.56% (inactive) | -29% (inactive) | 0.12% (inactive) | 101% (inactive) | 91.5% (inactive) | 6.36% (active) | 8.54% (inactive)
O=C1c2ccccc2C(Nc2ccc(F)c(Cl)c2)N1Cc1ccco1 (stereo not given) | 92% | 99% (inactive) | 92% (inactive) | 58.4% (inactive) | 74% (inactive) | -0.96% (inactive) | 75% | 74% | -1.6% (inactive) | 3.83% (inactive) | -5.7% (inactive) | -1.3% (inactive) | -4.57% (inactive) | 72.8% (inactive) | 77.1% (inactive) | 1.6% (inactive) | 7.74% (inactive)
CCCN1CC23C=CC(O2)C(C(=O)O)C3C1=O (stereo not given) | 81.5% | 94% (inactive) | 81.5% (inactive) | 85.4% (inactive) | 98.1% (inactive) | -1.58% (inactive) | 99.7% | 98.1% | -3.87% (inactive) | 0.16% (inactive) | -2.17% (inactive) | 2.93% (inactive) | -0.49% (inactive) | 100% (inactive) | 101% (inactive) | 1.96% (inactive) | -1.04% (inactive)
O=C(O)CC(NC(=O)c1ccccc1NC(=O)c1ccccc1)C(=O)O (stereo not given) | 86.5% | 154% (inactive) | 86.5% (inactive) | 93.5% (inactive) | 97.2% (inactive) | 6.64% (inactive) | 90.5% | 97.2% | 3.97% (inactive) | 35.3% (active) | -0.82% (inactive) | -3.04% (inactive) | -0.74% (inactive) | 108% (inactive) | 96.5% (inactive) | 0.785% (inactive) | 0.47% (inactive)
